# High-throughput results from PubChem.
# Sfp inh – blocks B. subtilis Sfp PPTase activity | Q9F4F7 | Biochemical Sfp PPTase activity, qHTS | Potency, µM, for the others: largest response in the series, negative = inhibition, hits mostly inhibitors | actives 3.5% (n = 310,000) | AID 1490;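 further: the enzyme is Sfp with the accession as filed and its product quenches rhodamine fluorescence; potency means the concentration at half of the fitted maximal effect; 0% = enzyme reaction without inhibitor and -100% = no enzyme wells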
#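 After 15 min at room temperature with compound, 15 nM Sfp received 5 uM rhodamine-CoA plus 12.5 uM BHQ-2-ybbR (50 mM Hepes pH 7.6, 10 mM MgCl2). Rate came from the fluorescence difference over 30 min, ex 525/em 598 nm.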
# Tau fibril ThT – blocks human tau fibril formation measured by thioflavin T | P10636 | recombinant tau K18 P301L, heparin-induced fibrillization, ThT fluorescence | Potency, µM (series often up to 57.4 µM), without a hit: at the highest dose activity, negative = inhibition, actives largely listed as inhibitors | actives 2.1% (n = 270,000) | AID 1460; further: potency means the concentration at half of the fitted maximal effect; nearly all actives have a fitted effect of over 55% in size
# Target sequence (P10636 561-689 P618L limits assumed): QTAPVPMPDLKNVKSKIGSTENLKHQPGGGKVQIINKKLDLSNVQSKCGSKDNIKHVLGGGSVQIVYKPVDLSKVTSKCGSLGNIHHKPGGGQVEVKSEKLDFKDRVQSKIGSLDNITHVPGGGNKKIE
#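 Heparin-induced (20 uM) aggregation of recombinant human K18 P301L tau, 15 uM unlabeled with 0.24 uM labeled, pH 7 acetate buffer, 6 hr at 37 C with compound. Fibrils quantified by 30 uM ThT fluorescence after 1 hr ambient incubation.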
# Tau FP inhib – tau fibrillization inhibition (FP); P10636; K18 P301L tau heparin fibrillization, Alexa594 FP, 6 h; Potency, µM (top dose mostly 57.7 µM), for inactives: at the top dose activity, negative = inhibition, most hits filed as inhibitors; actives 0.39% (n = 280,000); further: potency means the concentration at half of the fitted maximal effect; nearly all actives have a fitted effect of over 55% in size
#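 Recombinant K18 P301L […], labeled with Alexa 594 at 0.24 uM over 15 uM unlabeled; heparin inducer 20 uM final; 37 C, 6 hr; FP endpoint.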
# FBPA coupling cs – counter-screen for Giardia aldolase inhibitors: coupling enzyme system. activity change, negative = inhibition, % at 58.2 µM, hits read low. coupling enzyme system counterscreen, AmpLite Red fluorescence. actives 0.67% (n = 290,000). AID 2472; in the data active means activity change below about -30%
#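 Final compound at 57.5 uM, incubated 10 min at RT with coupling enzyme reagent (glyceraldehyde-3-phosphate), then 20 min with substrate and AmpLite Red detection. Fluorescence read at 525/598 nm; tests interference with the coupling assay, not aldolase inhibition.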
# Tau fluor counter – counter-screen for tau fibril formation inhibitors; tau K18 P301L Alexa594 fluorescence, heparin fibrillization; Potency, µM (top dose mostly 57.7 µM), without a hit: top-dose activity change, negative = decrease; actives 0.93% (n = 280,000); further: potency means the concentration at half of the fitted maximal effect; nearly all actives have a fitted effect of over 55% in size
#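 Human tau K18 P301L (15 uM unlabeled, 0.24 uM Alexa 594-labeled) in 100 mM sodium acetate pH 7 with 20 uM heparin, 6 hr at 37 C. ThT 30 uM added, 1 hr ambient; Alexa 594 FP and total fluorescence read at 555/632 nm.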
# Starred values were filed as active, the others as inactive; ? = inconclusive; · = no result shown; ! = repeats disagree; [ ] = another dose, or the depositor's remark. This is a sample that favours compounds with a hit; in the whole collection about 5.2% have one here. Unless noted, the call rests on the fitted dose curve; in most records, active means well fitted curve in the direction sought with a large enough effect; inconclusive means small, poorly fitted or top-dose-only effect, or another doubt; inactive means no such curve, though single readings can be large; an effect the other way counts as inactive or inconclusive. Unless noted, on the % scale 0 is the no-effect control and ±100 the full control effect.
SMILES,Sfp inh,Tau fibril ThT,Tau FP inhib,FBPA coupling cs,Tau fluor counter
CC1CN(C(=O)N2CCC(C(=O)NCCCc3ccccc3)CC2)c2cc(Cl)ccc2O1 (centres undefined),·,?,-5%,·,-13%
Cc1cc(/C([O-])=C(/C(=S)Nc2ccc(F)cc2)[n+]2ccccc2)c(C)n1-c1ccc(F)cc1,?,28µM*,-11%,-8,?
CSc1sc(C)cc1C1C(C#N)=C(N)N(c2cccnc2)C2=C1C(=O)CC(C)(C)C2 (centres undefined),22%,-15%,-6%,3,-13%
CCSc1nnc(NC(=O)C(C(F)(F)F)C(F)(F)F)s1,4%,22µM*,?,1,-21%
O=C(CSc1ncn[nH]1)c1ccco1,?,?,1%,-8,-2%
COc1cc(/C=C/C(=O)c2ccc(NS(=O)(=O)c3ccc(C)cc3)cc2)cc(OC)c1O,-8%,11µM*,15%,-3,14µM*[quencher]
Cc1nn2c(=O)cc(COC(=O)c3ccc(NC(=O)CCc4ccccc4)cc3)nc2s1,·,1%,1%,·,5%
O=C(COc1ccc([N+](=O)[O-])cc1)N/N=C/c1ccccn1,79µM*,?,0%,3,-5%
COc1ccc(C(=O)OC(C(=O)c2ccc(C)cc2)c2ccccc2)cc1 (centres undefined),-10%,13%,-6%,-7,-17%
CC(C)(C)OC(=O)CN1C(=O)S/C(=C\c2ccc(-c3cccc(C(=O)O)c3)o2)C1=O,7%,·,·,2,·
Cc1ccc(S(=O)(=O)c2c(N)n(-c3ccccc3)c3nc4ccccc4nc23)cc1,2%,-9%,-1%,-1,-21%
CC1(C)CC(=O)c2cnc(NC(=O)CSc3nc4ccccc4o3)nc2C1,71µM*,-6%,6%,2,-2%
CN(C)NC(=S)Nc1ccc(S(=O)(=O)N2CCCCC2)cc1,17%,-5%,-6%,0,-9%
Cc1ccc(C)c(N=Nc2nc3ccccc3n2C)c1,-14%,5.6µM*,-1%,-7,?
CC(C)Cn1c(=O)c2sccc2n2c(CCCC(=O)NCCc3ccc(Cl)cc3)nnc12,·,-6%,5%,·,-16%
O=c1c2ccccc2sn1-c1cc(S(=O)(=O)N2CCOCC2)ccc1N1CCOCC1,0.71µM*,?,?,-3,-5%
FC(F)(F)c1ccc(C2[C@H]3CN(Cc4ccc(-c5ccccc5)cc4)[C@H](c4ccccc4)C34CC2(c2cccnc2)C4)cc1 (some centres undefined),13%,-2%,-7%,-4,-1%
CCOc1ccc(/C=C/[N+](=O)[O-])c2ccccc12,8.9µM*,?,?,-7,2%
COc1ccccc1NCC(O)Cn1c2ccccc2c2ccccc21 (centres undefined),19%,?,?,-5,10µM*[quencher]
Cc1ccc(/C(O)=C/c2nc3ccccc3oc2=O)cc1,?,-17%,-6%,4,-9%
CCCC[C@]12Cc3cc(OC)c(OC)cc3C(O1)C1=C(O2)C(=O)c2ccccc2C1=O,-24%,·,·,-36*,·
COc1ccc(C(=O)c2oc3ccc(OC)cc3c2N)cc1,-25%,11µM*,8%,-4,14µM*[quencher]
O=C(Nc1ccccc1F)Nc1cc(S(=O)(=O)N2CCOCC2)ccc1N1CCCC1,0%,-6%,3%,0,-23%
CCCCN(C)CC(O)Cn1cc(/C=C/C(=O)c2ccc(Br)cc2)c2ccccc21 (centres undefined),·,20µM*,10%,·,?
COc1cccc(NC(=O)Nc2nnc(-c3ccccc3SCc3ccccc3)s2)c1,-25%,2%,?,1,?
SMILES,Sfp inh,Tau fibril ThT,Tau FP inhib,FBPA coupling cs,Tau fluor counter
COC(=O)c1c(NC(=O)C2SC(=NC3CCCCC3)C(C(N)=O)=C2N)sc2c1CCCC2 (centres undefined),10%,?,?,-1,16µM*[quencher]
Cc1ccc(N=C2NC(=O)/C(=C/c3cccn3C)S2)cc1,7%,6.3µM*,3%,2,?
O=S(=O)(N/N=C\c1ccc(-c2ccccc2Cl)o1)c1ccccc1,45µM*,5%,0%,7,7%
Cc1ccc(Nc2ncc(C(=O)N3CCN(c4ccc(F)cc4)CC3)c3ccccc23)cc1Cl,·,-2%,-12%,·,?
CCOC(=O)c1ccc(Nc2cc(-c3ccccc3)nc(C)n2)cc1,·,?,?,·,-30%
COc1ccc(N)cc1-n1c(C)ccc1C,-6%,3.2µM*,?,-27,?
Cc1nn(C(C)C(=O)N2CCN(c3ccc(Cl)cc3)CC2)c(=O)c2cc3occc3n12 (centres undefined),·,-5%,-4%,·,-10%
COc1cc(-c2cc(C(=O)Nc3ccc(S(N)(=O)=O)cc3)c3ccccc3n2)cc(OC)c1OC,15%,·,·,-1,·
Cc1cc2c(C)nc(N/N=C/c3ccc([N+](=O)[O-])cc3)nc2o1,-13%,3.2µM*,4%,-3,-11%
COc1ccccc1-[n+]1c(C)cc(/C=C2\Sc3ccccc3N2C)cc1C,-28%,?,3%,2,-25%
O=C(O)CSc1cccc2cccnc12,56µM*,-6%,2%,-2,-5%
COC(=O)C(N)Cc1ccc(OC)c([N+](=O)[O-])c1 (centres undefined),-2%,3%,-2%,1,8%
Cc1ccc(C)c(C(C)NC(=O)c2ccc(Br)o2)c1 (centres undefined),50µM*,3%,1%,-6,0%
CCOC(=O)c1c(N)sn(-c2ccccc2)c1=S,1%,-10%,-4%,1,-10%
CCCCOc1ccc2c(c1)C(=O)c1cc(O)ccc1-2,-2%,11µM*,?,3,14µM*[quencher]
C(=N\Nc1nc2ccccc2[nH]1)/c1cccs1,-19%,5µM*,18µM*,-9,?
CCN1CC2=C(OC(N)=C(C#N)C2c2ccccc2)/C(=C\c2ccccc2)C1 (centres undefined),-14%,?,-8%,-3,-13%
Cc1nn2c(=S)[nH]nc2[nH]c1=O,13µM*,-12%,-8%,-11,-8%
COCC(=O)N1CCc2nc(-c3ccc(OC)cc3C)c3c(c2C1)CO[C@@H](c1ccccc1)C3,-18%,7%[11.5 µM],-3%[11.6 µM],0,2%[11.6 µM]
